The record followed here is PubChem BioAssay (EPA / NIEHS).

More than one record can exist for a structure, and the calls need not agree. Active and inactive are the calls of the source. Rule for the calls: active = hit-call score of the fitted dose curve at least 0.9, where 1 is the maximum; inactive = score below 0.9.

Read-out in one experiment: Monocyte Chemoattractant Protein-1 (MCP1), CCL2 (gene 6347)
As to the kind of experiment: BSK_CASM3C_MCP1: BioMAP Diversity Plus: CASM3C Assay for Monocyte Chemoattractant Protein-1 (MCP1) Biomarker Activity (AID 2283046).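 Note: MCP-1 level quantified by ELISA 24 h after dosing.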 The note with it: primary human coronary artery smooth muscle cells; actives raise or lower the signal.
With `ClCC(Cl)CCl`, the outcome was inactive.

Turning to `CCOP(=S)(OCC)SCSP(=S)(OCC)OCC`, the outcome was inactive.

As to `CC(=O)C(Cl)C(=O)N(C)C` (stereo not given), the outcome was inactive.

Take `COc1cc(-c2ccc(N)c(OC)c2)ccc1N`: the outcome was inactive.

With `O=C1C2(Cl)C3(Cl)C4(Cl)C(Cl)(Cl)C5(Cl)C3(Cl)C1(Cl)C5(Cl)C24Cl` (stereo not given), the AC50 was 31.3 µM (active).

For `CCOC(=O)/C=C(C)/C=C/C[C@@H](C)CCCC(C)C`, the AC50 is 31.9 µM (active).

`CCOP(=S)(OCC)Oc1ccc(S(C)=O)cc1` (stereo not given): the outcome was inactive.

As for `ClC1(Cl)C2(Cl)C3(Cl)C4(Cl)C(Cl)(Cl)C5(Cl)C3(Cl)C1(Cl)C5(Cl)C24Cl` (stereo not given), the outcome was inactive.

In the case of `CCC(=O)C(CC(C)N(C)C)(c1ccccc1)c1ccccc1` (stereo not given), the result was inactive.

For the molecule `Cn1sc(Cl)cc1=O`, the outcome was inactive.

Take `Oc1cccc2cccnc12`: the result was inactive.

As for `CC(C)(C)c1cc(O)ccc1O`, the outcome was inactive.

With `CCNc1nc(NC(C)(C)C)nc(SC)n1`, the outcome was inactive.

As to `CC(C)c1ccc(CO)cc1`, the outcome was inactive.

On to `CC(C)(C)CC(C)(C)c1ccc(O)cc1`, for which the AC50 was 11.9 µM (active).

With `CCN1CCC2(CC1)COc1cc3c(cc12)N(C(=O)c1ccc(-c2ccc(-c4nnc(C)o4)cc2C)cc1)CC3`, the AC50 is 28.5 µM (active).

Turning to `O=Cc1cccc(Oc2ccccc2)c1`, the result was inactive.

For the molecule `Cc1ccccc1N`, the result was inactive.

As to `O=C(O)C(Cl)(Cl)Cl`, the outcome was inactive.

In the case of `O=c1[nH]c(=O)[nH]c(=O)[nH]1`, the result was inactive.

For the molecule `O=[N+]([O-])c1ccc2c3c(cccc13)CC2`, the outcome was inactive.

As for `C=CC(=O)OCCCCCC(C)C`, the result was inactive.

As for `CCC(C)(C)c1ccc(O)c(C(C)(C)CC)c1`, the AC50 was 34.6 µM (active).

`CCOP(=S)(OCC)SCCS(=O)(=O)CC`: the result was inactive.

Turning to `Nc1ncc([N+](=O)[O-])s1`, the result was inactive.

Turning to `O=C(O)C(F)(F)C(F)(F)C(F)(F)C(F)(F)C(F)(F)C(F)(F)C(F)(F)C(F)(F)C(F)(F)C(F)(F)F`, the result was inactive.

Take `O=C(O)C(F)(F)C(F)(F)C(F)(F)C(F)(F)C(F)(F)C(F)(F)F`: the outcome was inactive.

For `NC(=O)O`, the outcome was inactive.

As to `Oc1c(I)cc(I)cc1I`, the result was inactive.

In the case of `NC(=S)Nc1ccccc1`, the outcome was inactive.

In the case of `COP(=S)(OC)Oc1ccc(S(=O)(=O)N(C)C)cc1`, the outcome was inactive.

For the molecule `COC[C@H](C)N(C(=O)CCl)c1c(C)csc1C`, the result was inactive.

Regarding `Nc1ccc(-c2ccc(N)c(Cl)c2)cc1Cl`, the outcome was inactive.

Read-out in the next experiment: not listed separately
As to the kind of experiment: BSK_CASM3C_Proliferation: Cell Proliferation Assessment in the BioMAP Diversity Plus: CASM3C Assay (AID 2283047).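 Note: sulforhodamine B total protein stain as relative cell number at 560 nm; sub-confluent cells exposed 48 h before staining; fitted both ways against DMSO so gain or loss of cell number.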 The note with it: primary human coronary artery smooth muscle cells.
Regarding `ClCC(Cl)CCl`, the result was inactive.

`CCOP(=S)(OCC)SCSP(=S)(OCC)OCC`: the result was inactive.

For `CC(=O)C(Cl)C(=O)N(C)C` (stereo not given), the AC50 is 35.5 µM (active).

`COc1cc(-c2ccc(N)c(OC)c2)ccc1N`: the AC50 was 15 µM (active) and the outcome was inactive.

In the case of `O=C1C2(Cl)C3(Cl)C4(Cl)C(Cl)(Cl)C5(Cl)C3(Cl)C1(Cl)C5(Cl)C24Cl` (stereo not given), the AC50 is 6.61 µM (active).

Take `CCOC(=O)/C=C(C)/C=C/C[C@@H](C)CCCC(C)C`: the AC50 was 29 µM (active).

Take `CCOP(=S)(OCC)Oc1ccc(S(C)=O)cc1` (stereo not given): the outcome was inactive.

As to `ClC1(Cl)C2(Cl)C3(Cl)C4(Cl)C(Cl)(Cl)C5(Cl)C3(Cl)C1(Cl)C5(Cl)C24Cl` (stereo not given), the outcome was inactive.

Take `CCC(=O)C(CC(C)N(C)C)(c1ccccc1)c1ccccc1` (stereo not given): the result was inactive.

On to `Cn1sc(Cl)cc1=O`, for which the AC50 was 6.81 µM (active).

`Oc1cccc2cccnc12`: the AC50 was 5.5 µM (active).

As for `CC(C)(C)c1cc(O)ccc1O`, the AC50 is 29.6 µM (active).

With `CCNc1nc(NC(C)(C)C)nc(SC)n1`, the outcome was inactive.

`CC(C)c1ccc(CO)cc1`: the result was inactive.

With `CC(C)(C)CC(C)(C)c1ccc(O)cc1`, the AC50 is 10.1 µM (active).

In the case of `CCN1CCC2(CC1)COc1cc3c(cc12)N(C(=O)c1ccc(-c2ccc(-c4nnc(C)o4)cc2C)cc1)CC3`, the AC50 was 18.7 µM (active).

`O=Cc1cccc(Oc2ccccc2)c1`: the result was inactive.

For `Cc1ccccc1N`, the outcome was inactive.

As for `O=C(O)C(Cl)(Cl)Cl`, the outcome was inactive.

Consider `O=c1[nH]c(=O)[nH]c(=O)[nH]1`, for which the result was inactive.

`O=[N+]([O-])c1ccc2c3c(cccc13)CC2`: the result was inactive.

In the case of `C=CC(=O)OCCCCCC(C)C`, the outcome was inactive.

`CCC(C)(C)c1ccc(O)c(C(C)(C)CC)c1`: the AC50 was 14.3 µM (active).

Consider `CCOP(=S)(OCC)SCCS(=O)(=O)CC`, for which the outcome was inactive.

On to `Nc1ncc([N+](=O)[O-])s1`, for which the result was inactive.

As for `O=C(O)C(F)(F)C(F)(F)C(F)(F)C(F)(F)C(F)(F)C(F)(F)C(F)(F)C(F)(F)C(F)(F)C(F)(F)F`, the result was inactive.

As to `O=C(O)C(F)(F)C(F)(F)C(F)(F)C(F)(F)C(F)(F)C(F)(F)F`, the outcome was inactive.

As to `NC(=O)O`, the result was inactive.

On to `Oc1c(I)cc(I)cc1I`, for which the outcome was inactive.

Consider `NC(=S)Nc1ccccc1`, for which the outcome was inactive.

For `COP(=S)(OC)Oc1ccc(S(=O)(=O)N(C)C)cc1`, the outcome was inactive.

For the molecule `COC[C@H](C)N(C(=O)CCl)c1c(C)csc1C`, the outcome was inactive.

Take `Nc1ccc(-c2ccc(N)c(Cl)c2)cc1Cl`: the outcome was inactive.

Read-out in another experiment: Monokine induced gamma interferon (MIG), CXCL9 (gene 4283)
As to the kind of experiment: BSK_CASM3C_MIG: BioMAP Diversity Plus: CASM3C Assay for Monokine induced gamma interferon (MIG) Biomarker Activity (AID 2283048).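 Note: MIG protein level measured by ELISA.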 The note with it: primary human coronary artery smooth muscle cells; actives raise or lower the signal.
Consider `ClCC(Cl)CCl`, for which the result was inactive.

Regarding `CCOP(=S)(OCC)SCSP(=S)(OCC)OCC`, the outcome was inactive.

For the molecule `CC(=O)C(Cl)C(=O)N(C)C` (stereo not given), the result was inactive.

On to `COc1cc(-c2ccc(N)c(OC)c2)ccc1N`, for which the result was inactive.

Take `O=C1C2(Cl)C3(Cl)C4(Cl)C(Cl)(Cl)C5(Cl)C3(Cl)C1(Cl)C5(Cl)C24Cl` (stereo not given): the AC50 is 34.2 µM (active).

`CCOC(=O)/C=C(C)/C=C/C[C@@H](C)CCCC(C)C`: the AC50 was 30 µM (active).

On to `CCOP(=S)(OCC)Oc1ccc(S(C)=O)cc1` (stereo not given), for which the outcome was inactive.

`ClC1(Cl)C2(Cl)C3(Cl)C4(Cl)C(Cl)(Cl)C5(Cl)C3(Cl)C1(Cl)C5(Cl)C24Cl` (stereo not given): the result was inactive.

In the case of `CCC(=O)C(CC(C)N(C)C)(c1ccccc1)c1ccccc1` (stereo not given), the result was inactive.

Turning to `Cn1sc(Cl)cc1=O`, the outcome was inactive.

As to `Oc1cccc2cccnc12`, the result was inactive.

`CC(C)(C)c1cc(O)ccc1O`: the outcome was inactive.

For `CCNc1nc(NC(C)(C)C)nc(SC)n1`, the result was inactive.

Regarding `CC(C)c1ccc(CO)cc1`, the result was inactive.

Turning to `CC(C)(C)CC(C)(C)c1ccc(O)cc1`, the AC50 was 26.4 µM (active).

Take `CCN1CCC2(CC1)COc1cc3c(cc12)N(C(=O)c1ccc(-c2ccc(-c4nnc(C)o4)cc2C)cc1)CC3`: the AC50 was 36 µM (active).

`O=Cc1cccc(Oc2ccccc2)c1`: the result was inactive.

As for `Cc1ccccc1N`, the result was inactive.

Take `O=C(O)C(Cl)(Cl)Cl`: the outcome was inactive.

As to `O=c1[nH]c(=O)[nH]c(=O)[nH]1`, the outcome was inactive.

`O=[N+]([O-])c1ccc2c3c(cccc13)CC2`: the outcome was inactive.

Regarding `C=CC(=O)OCCCCCC(C)C`, the result was inactive.

As for `CCC(C)(C)c1ccc(O)c(C(C)(C)CC)c1`, the AC50 is 35.8 µM (active).

Take `CCOP(=S)(OCC)SCCS(=O)(=O)CC`: the outcome was inactive.

Consider `Nc1ncc([N+](=O)[O-])s1`, for which the outcome was inactive.

`O=C(O)C(F)(F)C(F)(F)C(F)(F)C(F)(F)C(F)(F)C(F)(F)C(F)(F)C(F)(F)C(F)(F)C(F)(F)F`: the result was inactive.

On to `O=C(O)C(F)(F)C(F)(F)C(F)(F)C(F)(F)C(F)(F)C(F)(F)F`, for which the outcome was inactive.

As for `NC(=O)O`, the outcome was inactive.

As to `Oc1c(I)cc(I)cc1I`, the result was inactive.

For `NC(=S)Nc1ccccc1`, the result was inactive.

For the molecule `COP(=S)(OC)Oc1ccc(S(=O)(=O)N(C)C)cc1`, the outcome was inactive.

On to `COC[C@H](C)N(C(=O)CCl)c1c(C)csc1C`, for which the result was inactive.

As to `Nc1ccc(-c2ccc(N)c(Cl)c2)cc1Cl`, the outcome was inactive.
